PubChem BioAssay AID1159580 (chemical genetic matrix, 2015)
Values joined by “and” are separate entries in the source; they are usually repeats but may differ in a detail not shown here. Equal values may be shown once. Screen size: about 5,500 compounds; about 2,000 (36%) were called active. Not shown: some 18% with an inconclusive outcome. Cut-off read from the data, not from the text of the source: active = normalized growth mostly below about 0.91 (no sharp cut-off); inconclusive = no clear call, values can overlap the other calls; inactive = mostly above about 0.92. The list shows a part of the results.

Assay: chemical genetic growth profiling, strain panel (AID 1159580);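 note: tested at 20 µM; growth read once vehicle control cultures reached saturation at 30 °C; 1 = growth at the plate median or of vehicle wells; lower values mean less growth of the strain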
Conditions: S. cerevisiae deletion strains, growth OD

Measured: normalized growth

CC1(C)C2CC(=O)[C@]3(C)C(CC[C@@]4(C)[C@H](c5ccoc5)OC(=O)C5OC543)[C@@]2(C)[C@@H](O)C[C@H]1O (stereo not given in full)
inactive: locus YAL021C, strain ccr4, stronger effect = lower value 0.987 | locus YAL026C, strain drs2, stronger effect = lower value 1.01 | locus YAL030W, strain snc1, stronger effect = lower value 1 | locus YBL061C, strain skt5, stronger effect = lower value 1.01 | locus YBR009C, strain hhf1, stronger effect = lower value 1.02 | locus YBR021W, strain FUR4, stronger effect = lower value 1 | locus YBR023C, strain chs3, stronger effect = lower value 1.01 | locus YBR171W, strain sec66, stronger effect = lower value 1.03 | locus YBR229C, strain ROT2, stronger effect = lower value 1.01 | locus YBR231C, strain swc5, stronger effect = lower value 1.01 | locus YBR279W, strain paf1, stronger effect = lower value 1 | locus YCL011C, strain gbp2, stronger effect = lower value 1.01 | locus YCL016C, strain dcc1, stronger effect = lower value 1.01 | locus YCL029C, strain bik1, stronger effect = lower value 1.02 | locus YCL069W, strain vba3, stronger effect = lower value 1.02 | locus YCR088W, strain abp1, stronger effect = lower value 1.01 | locus YDL005C, strain med2, stronger effect = lower value 1 | locus YDL035C, strain GPR1, stronger effect = lower value 1.08 | locus YDL040C, strain nat1, stronger effect = lower value 1 | locus YDL074C, strain BRE1, stronger effect = lower value 1.09 | locus YDL101C, strain DUN1, stronger effect = lower value 1.02 | locus YDL134C, strain PPH21, stronger effect = lower value 1.04 | locus YDL185W, strain tfp1, stronger effect = lower value 0.996 | locus YDL192W, strain arf1, stronger effect = lower value 1.01 | locus YDR001C, strain nth1, stronger effect = lower value 1 | locus YDR069C, strain doa4, stronger effect = lower value 0.995 | locus YDR101C, strain arx1, stronger effect = lower value 0.98 | locus YDR137W, strain rgp1, stronger effect = lower value 1.02 | locus YDR159W, strain sac3, stronger effect = lower value 1.03 | locus YDR162C, strain NBP2, stronger effect = lower value 1.05 | locus YDR195W, strain ref2 0.968 | locus YDR297W, strain sur2, stronger effect = lower value 1.01 | locus YDR318W, strain mcm21, stronger effect = lower value 1 | locus YDR334W, strain swr1, stronger effect = lower value 1 | locus YDR335W, strain msn5, stronger effect = lower value 1.01 | locus YDR388W, stronger effect = lower value 0.976 | locus YDR392W, strain spt3, stronger effect = lower value 1.01 | locus YDR502C, strain sam2, stronger effect = lower value 1.01 | locus YEL003W, strain gim4, stronger effect = lower value 1.01 | locus YEL037C, strain rad23, stronger effect = lower value 1 | locus YEL061C, strain CIN8 (second series), stronger effect = lower value 0.994 | locus YER015W, strain faa2, stronger effect = lower value 0.997 | locus YER016W, strain bim1, stronger effect = lower value 1.01 | locus YER110C, stronger effect = lower value 0.988 | locus YER111C, strain swi4, stronger effect = lower value 1.01 | locus YER155C, strain BEM2 (second series), stronger effect = lower value 1.02 | locus YER155C, strain BEM2, stronger effect = lower value 1 | locus YER167W, strain BCK2, stronger effect = lower value 1.01 | locus YFR010W, strain ubp6, stronger effect = lower value 0.994 | locus YGL078C, strain dbp3, stronger effect = lower value 0.987 | locus YGL086W, strain mad1, stronger effect = lower value 1 | locus YGL167C, strain pmr1, stronger effect = lower value 1 | locus YGL173C, strain kem1, stronger effect = lower value 1.01 | locus YGL227W, strain vid30, stronger effect = lower value 1.03 | locus YGL240W, strain doc1, stronger effect = lower value 1.01 | locus YGL248W, strain PDE1, stronger effect = lower value 1.06 | locus YGL253W, strain hxk2, stronger effect = lower value 1 | locus YGR078C, strain PAC10, stronger effect = lower value 1.05 | locus YGR135W, strain pre9, stronger effect = lower value 1 | locus YGR252W, strain gcn5, stronger effect = lower value 0.913 | locus YHR013C, strain ard1, stronger effect = lower value 1.02 | locus YHR027C, strain rpn1, stronger effect = lower value 0.985 | locus YHR030C, strain SLT2, stronger effect = lower value 1.02 and 1.04 | locus YHR079C, strain IRE1 (second series), stronger effect = lower value 0.985 | locus YHR079C, strain IRE1, stronger effect = lower value 1.03 | locus YHR094C, strain hxt1, stronger effect = lower value 0.982 | locus YHR129C, strain ARP1, stronger effect = lower value 1.03 | locus YHR142W, strain chs7, stronger effect = lower value 0.989 | locus YHR200W, strain rpn10, stronger effect = lower value 0.996 | locus YIL066C, strain RNR3, stronger effect = lower value 1.02 | locus YIL073C, strain SPO22, stronger effect = lower value 1.12 | locus YIL125W, strain kgd1, stronger effect = lower value 0.992 | locus YIR030C, strain dcg1, stronger effect = lower value 0.985 | locus YJL092W, strain hpr5, stronger effect = lower value 1 | locus YJL095W, strain BCK1 (second series), stronger effect = lower value 1.02 | locus YJL095W, strain BCK1, stronger effect = lower value 1.07 and 1.01 | locus YJL115W, strain asf1, stronger effect = lower value 0.999 | locus YJL129C, strain trk1, stronger effect = lower value 1.02 | locus YJL134W, strain LCB3, stronger effect = lower value 1.01 | locus YJL154C, strain vps35, stronger effect = lower value 0.999 | locus YJL164C, strain tpk1, stronger effect = lower value 1.01 | locus YJL166W, strain qcr8, stronger effect = lower value 1.01 | locus YJL168C, strain set2, stronger effect = lower value 1 | locus YJL187C, strain SWE1 (second series), stronger effect = lower value 1.03 | locus YJL187C, strain SWE1, stronger effect = lower value 1.01 | locus YJR066W, strain TOR1, stronger effect = lower value 0.964 | locus YKL009W, strain mrt4, stronger effect = lower value 0.998 | locus YKL068W, stronger effect = lower value 0.984 | locus YKL085W, strain MDH1 (second series), stronger effect = lower value 0.989 | locus YKL085W, strain MDH1, stronger effect = lower value 0.989 | locus YKL160W, strain elf1, stronger effect = lower value 1.02 | locus YKL190W, strain CNB1, stronger effect = lower value 1.01 | locus YKR001C, strain vps1, stronger effect = lower value 0.997 | locus YKR026C, strain gcn3, stronger effect = lower value 1.01 | locus YKR091W, strain srl3, stronger effect = lower value 1.01 | locus YLL001W, strain dnm1, stronger effect = lower value 0.999 | locus YLL026W, stronger effect = lower value 1 | locus YLL041C, strain sdh2, stronger effect = lower value 0.997 | locus YLR027C, strain aat2, stronger effect = lower value 1.01 | locus YLR039C, strain RIC1, stronger effect = lower value 1.17 | locus YLR058C, strain SHM2, stronger effect = lower value 1.03 | locus YLR102C, strain apc9, stronger effect = lower value 0.989 | locus YLR113W, strain HOG1, stronger effect = lower value 0.988 | locus YLR221C, strain rsa3, stronger effect = lower value 1.01 | locus YLR258W, strain gsy2, stronger effect = lower value 1.01 | locus YLR262C, strain YPT6 (second series), stronger effect = lower value 1.01 | locus YLR268W, strain sec22, stronger effect = lower value 1.02 | locus YLR320W, strain mms22, stronger effect = lower value 1 | locus YLR342W, strain FKS1 (second series), stronger effect = lower value 1.04 | locus YLR342W, strain FKS1, stronger effect = lower value 1.02 | locus YLR357W, strain rsc2, stronger effect = lower value 1.01 | locus YLR370C, strain arc18, stronger effect = lower value 0.996 | locus YLR371W, strain rom2, stronger effect = lower value 0.992 | locus YLR384C, strain iki3, stronger effect = lower value 0.99 | locus YLR418C, strain cdc73, stronger effect = lower value 0.974 | locus YML016C, strain PPZ1, stronger effect = lower value 1.01 | locus YML032C, strain rad52, stronger effect = lower value 0.986 | locus YML120C, strain ndi1, stronger effect = lower value 1.01 | locus YML124C, strain tub3, stronger effect = lower value 0.992 | locus YMR058W, strain fet3, stronger effect = lower value 1 | locus YMR078C, strain ctf18, stronger effect = lower value 0.988 | locus YMR125W, strain sto1, stronger effect = lower value 1.01 | locus YMR129W, stronger effect = lower value 1 | locus YMR205C, strain PFK2, stronger effect = lower value 1.03 | locus YMR223W, strain ubp8, stronger effect = lower value 0.985 | locus YMR231W, strain pep5, stronger effect = lower value 1.01 | locus YMR263W, strain SAP30, stronger effect = lower value 1.01 | locus YMR307W, strain GAS1, stronger effect = lower value 1.15 | locus YNL067W, strain RPL9B, stronger effect = lower value 1.02 | locus YNL071W, strain lat1, stronger effect = lower value 1 | locus YNL153C, strain GIM3, stronger effect = lower value 1.06 | locus YNL183C, strain NPR1, stronger effect = lower value 0.967 | locus YNL209W, strain ssb2, stronger effect = lower value 0.997 | locus YNL233W, strain BNI4, stronger effect = lower value 1.06 | locus YNL248C, strain rpa49, stronger effect = lower value 1 | locus YNL250W, strain rad50, stronger effect = lower value 1.03 | locus YNL271C, strain bni1, stronger effect = lower value 0.968 | locus YNL298W, strain CLA4, stronger effect = lower value 0.991 | locus YNL307C, strain MCK1, stronger effect = lower value 0.987 | locus YNL322C, strain KRE1 (second series), stronger effect = lower value 1.03 | locus YNR049C, strain mso1, stronger effect = lower value 0.997 | locus YNR052C, strain pop2, stronger effect = lower value 0.975 | locus YOL012C, strain htz1 1.54 | locus YOL147C, strain pex11, stronger effect = lower value 0.982 | locus YOR001W, strain rrp6, stronger effect = lower value 1.01 | locus YOR061W, strain CKA2, stronger effect = lower value 1.01 | locus YOR069W, strain VPS5, stronger effect = lower value 1.01 | locus YOR070C, strain gyp1, stronger effect = lower value 1 | locus YOR080W, strain dia2, stronger effect = lower value 0.999 | locus YOR083W, strain WHI5, stronger effect = lower value 1.02 | locus YOR106W, strain vam3, stronger effect = lower value 1.01 | locus YOR136W, strain idh2, stronger effect = lower value 0.986 | locus YOR144C, strain elg1, stronger effect = lower value 0.979 | locus YOR184W, strain ser1, stronger effect = lower value 1.01 | locus YOR231W, strain MKK1, stronger effect = lower value 1.03 | locus YOR265W, strain rbl2, stronger effect = lower value 0.983 | locus YOR270C, strain vph1, stronger effect = lower value 0.904 | locus YOR290C, strain snf2, stronger effect = lower value 1.02 | locus YOR316C, strain cot1, stronger effect = lower value 0.979 | locus YPL051W, strain arl3, stronger effect = lower value 0.994 | locus YPL078C, strain atp4, stronger effect = lower value 1.03 | locus YPL106C, strain sse1, stronger effect = lower value 1.02 | locus YPL240C, strain hsp82, stronger effect = lower value 1 | locus YPL241C, strain CIN2, stronger effect = lower value 1.02 | locus YPL256C, strain CLN2, stronger effect = lower value 1.03 | locus YPR119W, strain clb2, stronger effect = lower value 0.978 | locus YPR141C, strain kar3, stronger effect = lower value 0.99 | locus YPR163C, strain tif3, stronger effect = lower value 0.997 | locus YPR167C, strain met16, stronger effect = lower value 1 | strain wtn01, stronger effect = lower value 1
